# Hit rate of the full screen: of about 310,000 compounds, about 14,000 (4.5%) showed an effect of 50% or more. The effect is printed as a negative number. Only a selection was taken, and strong results are over-represented in it overall.
# Molecular target: human ether-à-go-go-related gene (hERG) potassium channel (human, UniProt Q12809)
# Test: primary screen, population patch clamp on CHO cells stably expressing hERG; higher = less effect of the substance
# 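Further: peak tail current of the secondary pulse compared with the same well before compound.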
# Sequence of human ether-à-go-go-related gene (hERG) potassium channel (Q12809 whole entry, looked up): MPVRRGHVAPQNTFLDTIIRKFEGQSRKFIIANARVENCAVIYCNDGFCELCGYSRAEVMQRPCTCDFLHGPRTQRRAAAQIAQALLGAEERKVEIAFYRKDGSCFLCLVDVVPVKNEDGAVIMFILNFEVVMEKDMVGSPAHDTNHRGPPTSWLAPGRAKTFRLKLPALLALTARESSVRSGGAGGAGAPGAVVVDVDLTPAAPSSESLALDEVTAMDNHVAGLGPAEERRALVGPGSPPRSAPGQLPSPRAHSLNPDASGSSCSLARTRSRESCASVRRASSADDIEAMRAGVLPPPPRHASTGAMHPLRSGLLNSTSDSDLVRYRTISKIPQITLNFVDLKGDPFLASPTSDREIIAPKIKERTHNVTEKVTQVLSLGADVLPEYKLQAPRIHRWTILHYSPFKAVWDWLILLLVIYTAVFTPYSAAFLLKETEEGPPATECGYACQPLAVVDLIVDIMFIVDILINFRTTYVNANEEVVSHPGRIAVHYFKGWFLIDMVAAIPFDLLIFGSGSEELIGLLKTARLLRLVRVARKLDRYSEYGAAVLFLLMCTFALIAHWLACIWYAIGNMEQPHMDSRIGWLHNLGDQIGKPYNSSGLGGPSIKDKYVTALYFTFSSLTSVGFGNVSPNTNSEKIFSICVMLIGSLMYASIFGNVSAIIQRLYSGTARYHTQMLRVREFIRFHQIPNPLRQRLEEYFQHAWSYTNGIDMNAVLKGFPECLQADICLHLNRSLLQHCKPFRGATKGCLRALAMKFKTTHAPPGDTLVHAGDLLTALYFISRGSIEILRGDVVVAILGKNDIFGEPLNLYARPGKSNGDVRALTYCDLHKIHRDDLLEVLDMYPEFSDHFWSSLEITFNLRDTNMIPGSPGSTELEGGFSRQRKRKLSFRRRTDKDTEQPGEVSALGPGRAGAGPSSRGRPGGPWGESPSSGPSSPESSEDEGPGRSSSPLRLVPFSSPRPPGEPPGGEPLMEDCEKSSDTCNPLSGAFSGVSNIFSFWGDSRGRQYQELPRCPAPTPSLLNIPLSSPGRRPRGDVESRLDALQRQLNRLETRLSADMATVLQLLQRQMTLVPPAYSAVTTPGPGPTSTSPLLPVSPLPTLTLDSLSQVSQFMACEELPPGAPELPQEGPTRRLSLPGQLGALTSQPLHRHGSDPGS
row,SMILES,"hERG current change (%, negative = inhibition) at 10uM"
1,COC(=O)C1=C(CCc2ccccc2)NC(=O)NC1c1ccc(Cl)cc1 (stereo not shown),-9.59%
2,CC(=O)O.Cc1nc2nc(CSc3nnc(C)s3)cc(=O)n2[nH]1,13.9%
3,Cc1nn(C2CCS(=O)(=O)C2)c(Cl)c1/C=C/C(=O)OCC(=O)Nc1ccc2c(c1)OCO2 (stereo not shown),7.01%
4,CC(C)CCN1CCN(CCCc2ccccc2)CC1CCO (stereo not shown),-46.6%
5,O=C(O)c1cccc(NC2=Nc3cccc4cccc2c34)c1,14.3%
6,O=C(Cn1c(=O)oc2ccccc21)c1ccccc1,-5.11%
7,Cc1ccc(C2=NN(C(=O)CCC(=O)O)C(c3ccc4c(c3)OCO4)C2)cc1 (stereo not shown),-2.17%
8,Cc1cc(N2CCN(S(=O)(=O)c3ccc(Cl)cc3)CC2)c2ccccc2n1,-77.8%
9,COc1ccc2[nH]c3c(NCCN(C(C)C)C(C)C)ncnc3c2c1,-70.7%
10,NC(=O)c1ccc(NCc2ccco2)c([N+](=O)[O-])c1,6.16%
11,Cc1ccc(NC(=O)CN(C)C(=S)NC2CC2)cc1,16.4%
12,O=C(C1CCCCC1)N1CCN(S(=O)(=O)c2cccc([N+](=O)[O-])c2)CC1,-13.1%
13,CCOc1ccc2nc(SCC(=O)NCc3ccccc3)[nH]c2c1,2.63%
14,O=C(COC(=O)c1cccs1)Nc1cc(S(=O)(=O)N2CCOCC2)ccc1Cl,-35.5%
15,CCOc1ccc(CCNC(=O)C2CCCN(c3ncnc4c3nc3n4CCCCC3)C2)cc1 (stereo not shown),-58.6%
16,COc1ccc(-c2cc(C(=O)N3CCc4ccccc4C3)no2)cc1,-0.668%
17,CCOC(=O)c1cnc(SCC(=O)N2CCN(C(=O)c3ccco3)CC2)nc1N,-29.3%
18,Cc1c(C(=O)Nc2ccc(F)c(F)c2)oc2ccc(S(=O)(=O)N3CCCCC3)cc12,-0.731%
19,Cl.O=C(COc1ccc(Cl)cc1Cl)NCCCn1ccnc1,-38.6%
20,Cc1ccc(C)c(NS(=O)(=O)c2ccc(OCC(=O)N3CCOCC3)cc2)c1,-7.34%
21,O=C(C1CCC1)N1CCN(S(=O)(=O)c2ccc(F)cc2)CC1,11.4%
22,COc1ccc(NC(=O)C2=C(C)Nc3ncnn3C2c2ccccc2C(F)(F)F)c(OC)c1 (stereo not shown),2.77%

row,SMILES,"hERG current change (%, negative = inhibition) at 10uM"
1,CCOc1nc(CC(C)C)c2c(c1C#N)CC(C)(C)OC2,1.14%
2,Cc1cc(Cl)c(OCCCN2CCCCC2)c(Br)c1.O=C(O)C(=O)O,-68.1%
3,CCOC(=O)C1CCN(C(=O)COc2ccc(N(C)S(=O)(=O)c3ccc(OCC)cc3)cc2)CC1,-4.08%
4,O=C(c1ccoc1)N1CCCC(N2CCN(c3cccc(Cl)c3)CC2)C1 (stereo not shown),-41.3%
5,O=C(NCc1nnc(SC/C=C/c2ccccc2)o1)c1ccco1,-5.97%
6,O=c1[nH]c2ccccc2c2nc(-c3cccc(S(=O)(=O)N4CCCC4)c3)nn12,21.2%
7,CCOC(=O)CNC(=O)Cn1cnc2sc(C)c(S(=O)(=O)N3CCOCC3)c2c1=O,16.4%
8,COc1cc(O)oc1C=Nc1ccccc1,-18.3%
9,Cc1nc2ccccc2c(N)c1C(=O)/C=C/c1ccccc1,-79.7%
10,Cc1ccc(NS(=O)(=O)c2ccc(Br)s2)nc1,23.4%
11,COc1ccc(Cn2c(-c3ccco3)nc3oc4cc(OC)ccc4c(=O)c3c2=O)cc1,-31.4%
12,CCOc1ccc(S(=O)(=O)Nc2ccc(C(=O)N3CC(C)OC(C)C3)cc2)cc1 (stereo not shown),0.557%
13,CC(Cl)C(=O)NNC(=O)CNS(=O)(=O)c1ccccc1 (stereo not shown),-0.478%
14,COc1cccc(NC(=O)CN(C)C(=O)/C=C/c2cc(OC)ccc2OC)c1,-67.8%
15,COc1ccc(C(=O)CC(=O)C(=O)NCCc2cccc(C)c2)cc1,7.31%
16,O=C(OCCOc1cccc(Cl)c1)c1cc(S(=O)(=O)N2CCOCC2)ccc1F,-14%
17,C=CCn1c(SCC(=O)Nc2ccc(S(N)(=O)=O)cc2)nnc1-c1cnccn1,13%
18,COC(=O)c1ccc(N)cc1O,22%
19,CC[n+]1c(/C=C/c2ccc(OC(C)=O)c(OC)c2)ccc2ccccc21.[I-],-4.85%
20,COc1ccc(CCNc2c3ccccc3nc3ccccc23)cc1OC.Cl,-69.7%
21,CCN1CSC(=S)N(Cc2ccccc2)C1,12.2%
22,CCCOc1ccc(C(=O)N/N=C/c2ccc(-c3ccc(S(=O)(=O)Nc4ncccn4)cc3)o2)cc1,-7.38%

row,SMILES,"hERG current change (%, negative = inhibition) at 10uM"
1,CCOc1ccc(-n2c(-c3ccc(Br)cc3)c[n+]3c2CCCCC3)cc1.[Br-],-77.7%
2,N#Cc1cc2c(=O)n3ccccc3nc2n(Cc2cccnc2)c1=O,-21%
3,O=C(NCC(c1ccco1)N1CCc2ccccc21)c1ccccc1Cl (stereo not shown),-60.2%
4,COC(=O)c1[nH]c2ccc(Br)cc2c1NC(=O)CN1CCCc2ccccc21,-4.4%
5,CCOc1ccc2nc(NCCNC(=O)c3cc(OC)c(OC)c(OC)c3)c(C#N)cc2c1,5.24%
6,COc1ccc(S(=O)(=O)N(CC(=O)NC2CC3CCC2C3)c2ccccc2OC)cc1 (stereo not shown),-25%
7,CC1CCN(S(=O)(=O)c2cccc(-c3cn4cc(Cl)ccc4n3)c2)CC1,-5.86%
8,Cc1cc(C)cc(-n2c(C)cc(/C=C3\C(=N)N4N=C(CC(C)C)SC4=NC3=O)c2C)c1,5.86%
9,COc1ccc(/C=C/C2=NN(C)C(=O)CC2)cc1,13.4%
10,Cc1cc(C)nc(N2CCN(c3nnnn3-c3ccccc3)CC2)n1,9.05%
11,Cc1csc(NC(=O)CSc2ccc(-c3ccccn3)nn2)n1,-73.6%
12,O=C(COC(=O)c1cc(-c2ccccc2)nc2ccccc12)NCC1CCCO1 (stereo not shown),-22.4%
13,CC(Oc1ccc(F)cc1)C(=O)Nc1cc(S(=O)(=O)N2CCOCC2)ccc1N1CCN(C)CC1 (stereo not shown),-29.9%
14,O=C1CCCC2=C1C(c1cccs1)n1nc(SCc3ccc(C(=O)O)cc3)nc1N2 (stereo not shown),2.81%
15,CCCCN1CCNC[C@@H]1Cc1ccc(O)cc1,16%
16,COCCOC(=O)C(C#N)c1nc2ccccc2nc1N1CCN(Cc2ccccc2)CC1 (stereo not shown),-64.3%
17,COC(=O)Cn1cc(C(=O)c2ccccc2F)c2ccccc21,-1.29%
18,CCN1CCN(CCOc2cccc(Cl)c2Cl)CC1.O=C(O)C(=O)O,-3.27%
19,O=C(O)c1cccc2c1NC(C(=O)O)C1CC(Sc3ccccc3[N+](=O)[O-])C(Cl)C21 (stereo not shown),-0.458%
20,CCOc1ccccc1CN(CCc1ccc2c(c1)OCO2)Cc1ccccn1,-64.4%
21,Fc1ccc(-c2nnc(Cc3nnc(-c4ccc(F)cc4)o3)o2)cc1,10.8%
22,Cc1cccc(C)c1OCC(O)CN1CCC(CN2C(=O)c3cccc4cccc(c34)C2=O)CC1.Cl (stereo not shown),-76.2%

row,SMILES,"hERG current change (%, negative = inhibition) at 10uM"
1,COc1ccc(NC2CCCN(C(=O)c3ccc(C(C)=O)s3)C2)cc1 (stereo not shown),16.1%
2,CC12CN(C(=O)c3cccc([N+](=O)[O-])c3)C3(C#N)CC1CCC23C (stereo not shown),5.65%
3,CCOc1ccc2nc(CN3CCN(Cc4ccsc4)C(CCO)C3)ccc2c1 (stereo not shown),-47%
4,O=C1c2ccccc2C(=O)C12OC2c1cccc2ccccc12 (stereo not shown),-69.2%
5,C/C=C(\C)C(=O)NCCN1C2=NC[C@@H](C)N2C[C@H]1Cc1ccc(O)cc1,12.9%
6,CN(C)CCn1c2c(c(SCC(=O)Nc3cccc4ccccc34)nc1=O)CCCC2,-40.4%
7,CC(C)C(c1nnnn1Cc1cccs1)N1CCN(C(=O)c2ccco2)CC1 (stereo not shown),-31.6%
8,CC(C)CN1CCN(Cc2cccc3ncccc23)CC1CCO (stereo not shown),-2.49%
9,COc1ccc(N2CCN(C(=O)C3CCN(C(=O)c4cccc(Cl)c4)CC3)CC2)cc1,-29.8%
10,CCOc1ccc(Cc2c(C)[nH]c3ccc(C(=O)O)cc3c2=S)cc1,-9.2%
11,CC(C)CN1CCC(=O)N(CCOc2ccccc2)CC1,13.1%
12,COCCN(C(=O)Nc1ccc(OC)cc1OC)C1CCN(C(C)=O)CC1,7.58%
13,O=C(NCC1CC1)C1CCCN(S(=O)(=O)c2ccc(-n3cnnn3)cc2)C1 (stereo not shown),-63.7%
14,CC[C@H]1CC2CN3CCc4c([nH]c5ccccc45)C(C(=O)OC)(C2)C13.Cl (stereo partly shown),-2.97%
15,Cc1ccc(S(=O)(=O)N(C)C)cc1NC(=O)COC(=O)C1CCCC1,3.16%
16,CSCCC(NC(=O)c1ccco1)C(=O)N(C)CC(=O)Nc1c(Cl)cccc1Cl (stereo not shown),11.8%
17,CC(C)N(Cc1ccccc1)C(=S)Nc1ccc(F)cc1,-3.42%
18,O=C(CSc1n[nH]c(-c2ccco2)n1)Nc1sc2c(c1C(=O)Nc1ccccc1)CCCC2,-41%
19,O=C(O)/C=C/C(=O)Nc1ccc(OC(F)(F)F)cc1Br,15.7%
20,CCOC(=O)c1c(-n2c(C)cc(C=C3C(=O)NC(=S)NC3=O)c2C)sc2c1CCCC2,-5.55%
21,Cl.Clc1cccc(OCCN2CCCC2)c1,2.13%
22,O=C(NCCc1ccccc1)c1ccccc1Cl,3.33%

# — publication PMC4336329 (PLoS ONE, 2015)
